Data published in PubChem BioAssay (EPA / NIEHS).
Inconclusive results are not listed. Calls of active or inactive are those of the source. The calls were made as follows, unless noted: active = hit-call score of the fitted dose curve at least 0.9, where 1 is the maximum; inconclusive = response in the unintended direction; inactive = score below 0.9.

Key:
[1] = CCTE_Deisenroth_H295R-HTRF_384WELL_ESTRADIOL: CCTE's H295R-HTRF Assay Evaluation of Estradiol Concentration, Deisenroth Lab (AID 2284361; active = hit-call score of the fitted dose curve at least 0.9, where 1 is the maximum; inactive = score below 0.9); settings: actives raise or lower the signal
In short: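 H295R cells exposed 48 h to chemicals at 0.001 - 100 uM final (nine points, triplicate); estradiol in conditioned medium measured by HTRF immunoassay, fitted bidirectionally versus DMSO. Viability by CellTiter-Glo on same plates.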

[2] = CCTE_Deisenroth_H295R-HTRF_384WELL_TESTOSTERONE: CCTE's H295R-HTRF Assay Evaluation of Testosterone Concentration, Deisenroth Lab (AID 2284373; active = hit-call score of the fitted dose curve at least 0.9, where 1 is the maximum; inactive = score below 0.9); settings: actives raise or lower the signal
In short: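 Testosterone secreted into medium was quantified by direct HTRF immunoassay after a 48 h treatment of H295R adrenocortical cells (nine concentrations, 0.001–100 uM final). Gain or loss fitted relative to DMSO; CellTiter-Glo viability read on same plates.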

[3] = CCTE_Deisenroth_H295R-HTRF_384WELL_CTOX: Cytotoxicity Assessment in CCTE's H295R-HTRF Assay, Deisenroth Lab (AID 2284380)
In short: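 H295R adrenocortical carcinoma cells plated 24 h, then exposed 48 h to nine-point series 0.001–100 uM final, triplicate, n=5. ATP measured by CellTiter-Glo 2.0 luminescence on same plates after medium collection; loss versus DMSO.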

SERPINA7 (gene 6906) = assay: CCTE_GLTED_hTBG: CCTE's human Thyroxine-binding Globulin (TBG) Inhibition Assay, Great Lakes Toxicology and Ecology Division (GLTED) Lab (AID 2284343);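 also: active chemicals lower fluorescence versus DMSO baseline by displacing probe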
In short: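 Cell-free binding assay in which human TBG is incubated with test chemical for 2 hours and displacement of the fluorescent probe ANSA is read at 380 nm excitation/475 nm emission. Activity is fitted against DMSO as the negative control.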

[4] = VALA_MIGHUV1_ScratchOnly_WoundArea: VALA Sciences human Umbilical Vein Endothelial Cell Migration (MIGHUV) Assay, Area of Scratch Wound Inhibited Recovery (AID 2284336)
In short: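 HUVEC monolayers (9000 cells/well) were scratched after 24 h, dosed within 30 min (six concentrations, triplicate, 0.1% DMSO), allowed 24 h recovery, then fixed. Hoechst-stained nuclei in the wound imaged; cytochalasin D as reference.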

[5] = VALA_TUBHUV_Agonist_TubuleLength: VALA Sciences human Umbilical Vein Endothelial Tubule Formation (TUBHUV) Agonism Assay (AID 2284337)
In short: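 HUVEC co-cultured with fibroblasts (1:3) 3 days in 10 ng/ml VEGF, then 3 days with compound plus VEGF; 0.1 % DMSO neutral control. Fixed, nuclear and CD31 stained; tubule length by fluorescence imaging.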

[6] = VALA_TUBIPS_Agonist_CellCount: Viability Assessment in the VALA Sciences human iPS-derived Endothelial Tubule Formation (TUBIPS) Agonism Assay (AID 2284338)
Description: VALA_TUBIPS_Agonist is a cell-based, multiplexed assay that uses human iPS-derived endothelial cells (iPSC). Measurements were taken 72 hours after chemical dosing in a 96-well plate.VALA_TUBIPS_Agonist_CellCount is the one of two assay components measured from the VALA_TUBIPS_Agonist assay. It is designed to make measurements of viability, a form of viability reporter, as detected with fluorescence intensity signals by HCS Fluorescent Imaging technology. Data from the assay component VALA_TUBIPS_Agonist_CellCount was analyzed at the endpoint, VALA_TUBIPS_Agonist_CellCount, in the positive analysis fitting direction relative to DMSO as the negative control and baseline of activity. Using a type of viability reporter, loss-of-signal activity can be used to understand viability. To generalize the intended target to other relatable targets, this assay endpoint is annotated to the cell cycle intended target family, where the subfamily is cell count.
[…]

[7] = CCTE_Mundy_HCI_iCellGluta_NOG_NeuronCount: CCTE's Neurite Outgrowth Assay in iCellGluta cells for Neuron Count, Mundy Lab (AID 2284340);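 also: cells fixed about 48 h after compound addition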
In short: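 Neuron count read by automated high-content imaging of Hoechst 33342 and betaIII-tubulin/Alexa Fluor-488 labelling in human iPSC glutamatergic neurons. Activity fitted relative to DMSO.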

[8] = CCTE_Mundy_HCI_iCellGluta_NOG_NeuriteCount: CCTE's Neurite Outgrowth Assay in iCellGluta cells for Neurite Count, Mundy Lab (AID 2284342);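 also: chemical exposure about 48 hours starting 2 hours after plating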

CCCCOCCOCCOCc1cc2c(cc1CCC)OCO2
outcome [1]: inactive | outcome [2]: inactive | outcome [3]: inactive

CCN(Cc1c(F)cccc1Cl)c1c([N+](=O)[O-])cc(C(F)(F)F)cc1[N+](=O)[O-]
AC50 (SERPINA7 (gene 6906)): 0.62 µM (active)

CC(C)CCCCCCc1ccc(O)cc1
outcome [4]: inactive | outcome [5]: inactive | outcome [6]: inactive | AC50 (SERPINA7 (gene 6906)): 5.2 µM (active)

CCN(CC)C(=O)c1cccc(C)c1
outcome [7]: inactive | outcome [8]: inactive

O=C(O)C1(C(=O)Nc2ccc(Cl)cc2Cl)CC1
AC50 (SERPINA7 (gene 6906)): 66 µM (active)

CCCN(CCC)C(=O)SCC
outcome [7]: inactive | outcome [8]: inactive

CSC(=O)c1cccc2nnsc12
outcome [8]: inactive

N[C@@H](Cc1cc(I)c(Oc2ccc(O)c(I)c2)c(I)c1)C(=O)O
outcome [4]: inactive | outcome [5]: inactive | outcome [6]: inactive

C#CCOC(=O)[C@@H](C)Oc1ccc(Oc2ncc(Cl)cc2F)cc1
outcome [7]: inactive | AC50 [8]: 34 µM (active)
